Data from the supplement of paper PMC10849652.
Of roughly 8,800 targets only a part is listed; those with a hit were picked by preference. About 0.5% of all pairs of compound and target were hits.

Each target was assayed with CC1=C(SC2=C1C(=N[C@H](C3=NN=C(N32)C)CC(=O)N)C4=CC=C(C=C4)Cl)C (assay: log2 fold change, soluble protein after heating vs DMSO (PISA); higher = thermal stabilisation; K562 lysate, 10 uM; active = over 0.2 and 3.5 SD of the protein, either way, in both replicates (recomputed)).
Method in brief: (§1)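 K562 pellets were dounce-homogenised in PBS pH 7.4 with 1 mM MgCl2, and the crude extract at 1 mg/mL protein was treated with 10 μM compound for 30 min. Aliquots were heated for 3 min across 48°C-58°C, pooled, and brought to 0.5% NP-40 at 4°C; soluble protein was the supernatant after 21,000xg for 90 min. Soluble protein was quantified by TMTpro 16plex LC-MS/MS with channel sums equalised, and reported as log2 fold change in thermal stability against DMSO controls, with values from duplicates.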

UniProt Q15813, sequence (Q15813 whole entry, looked up): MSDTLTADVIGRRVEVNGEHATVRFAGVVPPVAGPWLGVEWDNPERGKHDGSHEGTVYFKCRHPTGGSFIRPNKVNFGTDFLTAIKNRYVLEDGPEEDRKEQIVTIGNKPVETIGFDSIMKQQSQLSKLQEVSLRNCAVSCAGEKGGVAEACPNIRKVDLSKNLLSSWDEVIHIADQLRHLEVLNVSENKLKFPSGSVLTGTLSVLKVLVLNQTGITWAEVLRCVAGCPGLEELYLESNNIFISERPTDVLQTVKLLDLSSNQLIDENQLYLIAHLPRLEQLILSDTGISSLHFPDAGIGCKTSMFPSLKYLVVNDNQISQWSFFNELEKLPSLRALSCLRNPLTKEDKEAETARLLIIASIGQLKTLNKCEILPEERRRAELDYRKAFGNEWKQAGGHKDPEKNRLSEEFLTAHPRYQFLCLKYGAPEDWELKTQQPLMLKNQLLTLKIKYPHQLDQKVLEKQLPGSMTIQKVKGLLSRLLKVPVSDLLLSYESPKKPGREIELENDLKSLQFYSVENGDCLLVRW
UniProt Q8WVT3, sequence (Q8WVT3 whole entry, looked up): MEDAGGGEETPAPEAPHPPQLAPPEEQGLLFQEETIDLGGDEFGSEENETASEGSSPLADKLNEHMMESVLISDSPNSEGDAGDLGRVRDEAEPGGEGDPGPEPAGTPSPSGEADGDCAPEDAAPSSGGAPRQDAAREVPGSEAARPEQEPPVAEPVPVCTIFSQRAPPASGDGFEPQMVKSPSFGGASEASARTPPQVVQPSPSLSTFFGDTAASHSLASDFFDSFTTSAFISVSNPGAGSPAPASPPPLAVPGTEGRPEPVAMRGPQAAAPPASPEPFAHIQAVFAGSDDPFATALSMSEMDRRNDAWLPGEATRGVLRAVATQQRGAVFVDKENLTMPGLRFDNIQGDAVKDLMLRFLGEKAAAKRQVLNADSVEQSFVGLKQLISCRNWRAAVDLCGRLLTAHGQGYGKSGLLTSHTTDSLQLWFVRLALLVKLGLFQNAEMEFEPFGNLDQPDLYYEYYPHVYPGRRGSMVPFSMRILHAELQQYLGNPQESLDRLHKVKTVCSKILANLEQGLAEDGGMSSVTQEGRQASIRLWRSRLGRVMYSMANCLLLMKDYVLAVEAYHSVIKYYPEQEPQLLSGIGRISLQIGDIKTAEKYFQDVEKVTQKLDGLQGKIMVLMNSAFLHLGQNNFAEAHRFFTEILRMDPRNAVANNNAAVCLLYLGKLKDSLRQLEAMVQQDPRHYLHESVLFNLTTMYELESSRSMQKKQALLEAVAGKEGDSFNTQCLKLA
UniProt Q9UKE5, sequence (Q9UKE5 whole entry, looked up): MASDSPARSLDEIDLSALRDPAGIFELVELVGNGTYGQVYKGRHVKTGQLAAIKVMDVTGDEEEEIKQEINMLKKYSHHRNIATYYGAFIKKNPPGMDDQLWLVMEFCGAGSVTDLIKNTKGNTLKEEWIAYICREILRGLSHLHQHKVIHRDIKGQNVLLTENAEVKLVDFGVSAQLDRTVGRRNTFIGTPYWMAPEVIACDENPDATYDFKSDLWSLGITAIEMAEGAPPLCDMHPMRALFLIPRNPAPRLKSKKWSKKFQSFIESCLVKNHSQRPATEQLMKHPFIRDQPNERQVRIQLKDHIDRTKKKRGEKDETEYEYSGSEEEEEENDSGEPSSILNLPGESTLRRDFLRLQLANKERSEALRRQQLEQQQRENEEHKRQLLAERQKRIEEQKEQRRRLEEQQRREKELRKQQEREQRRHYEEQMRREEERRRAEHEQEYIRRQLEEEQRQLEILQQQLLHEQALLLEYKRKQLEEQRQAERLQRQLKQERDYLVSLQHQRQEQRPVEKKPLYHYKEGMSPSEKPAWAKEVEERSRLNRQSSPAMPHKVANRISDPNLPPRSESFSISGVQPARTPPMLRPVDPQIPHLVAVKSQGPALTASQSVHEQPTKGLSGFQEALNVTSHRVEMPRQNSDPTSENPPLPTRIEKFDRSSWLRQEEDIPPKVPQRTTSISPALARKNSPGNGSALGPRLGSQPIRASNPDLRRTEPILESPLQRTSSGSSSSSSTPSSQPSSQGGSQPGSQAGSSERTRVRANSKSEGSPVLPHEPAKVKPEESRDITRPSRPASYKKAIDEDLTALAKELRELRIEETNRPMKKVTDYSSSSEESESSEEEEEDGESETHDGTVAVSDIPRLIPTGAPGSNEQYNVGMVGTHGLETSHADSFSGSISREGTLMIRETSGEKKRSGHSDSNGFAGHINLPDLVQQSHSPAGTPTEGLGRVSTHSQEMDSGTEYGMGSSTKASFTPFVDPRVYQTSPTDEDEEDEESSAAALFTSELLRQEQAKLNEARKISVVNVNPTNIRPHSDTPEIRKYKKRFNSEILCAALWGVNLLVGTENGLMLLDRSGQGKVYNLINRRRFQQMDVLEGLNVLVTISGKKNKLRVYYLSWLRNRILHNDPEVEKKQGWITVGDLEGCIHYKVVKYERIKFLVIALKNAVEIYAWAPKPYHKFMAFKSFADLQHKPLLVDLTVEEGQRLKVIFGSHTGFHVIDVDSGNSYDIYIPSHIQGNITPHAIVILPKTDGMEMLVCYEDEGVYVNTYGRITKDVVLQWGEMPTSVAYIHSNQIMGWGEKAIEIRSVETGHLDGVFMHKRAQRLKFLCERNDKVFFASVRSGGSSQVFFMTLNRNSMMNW
UniProt Q8TBZ6, sequence (Q8TBZ6 whole entry, looked up): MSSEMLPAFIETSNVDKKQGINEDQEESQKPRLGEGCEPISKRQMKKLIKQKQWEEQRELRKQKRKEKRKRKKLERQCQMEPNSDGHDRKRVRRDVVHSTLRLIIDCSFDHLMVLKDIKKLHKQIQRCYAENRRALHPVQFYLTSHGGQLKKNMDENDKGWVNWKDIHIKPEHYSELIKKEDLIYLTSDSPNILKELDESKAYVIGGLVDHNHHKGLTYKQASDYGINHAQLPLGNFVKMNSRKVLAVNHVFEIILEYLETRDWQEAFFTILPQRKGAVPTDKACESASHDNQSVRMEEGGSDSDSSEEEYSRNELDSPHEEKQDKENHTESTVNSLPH
UniProt Q12815, sequence (Q12815 whole entry, looked up): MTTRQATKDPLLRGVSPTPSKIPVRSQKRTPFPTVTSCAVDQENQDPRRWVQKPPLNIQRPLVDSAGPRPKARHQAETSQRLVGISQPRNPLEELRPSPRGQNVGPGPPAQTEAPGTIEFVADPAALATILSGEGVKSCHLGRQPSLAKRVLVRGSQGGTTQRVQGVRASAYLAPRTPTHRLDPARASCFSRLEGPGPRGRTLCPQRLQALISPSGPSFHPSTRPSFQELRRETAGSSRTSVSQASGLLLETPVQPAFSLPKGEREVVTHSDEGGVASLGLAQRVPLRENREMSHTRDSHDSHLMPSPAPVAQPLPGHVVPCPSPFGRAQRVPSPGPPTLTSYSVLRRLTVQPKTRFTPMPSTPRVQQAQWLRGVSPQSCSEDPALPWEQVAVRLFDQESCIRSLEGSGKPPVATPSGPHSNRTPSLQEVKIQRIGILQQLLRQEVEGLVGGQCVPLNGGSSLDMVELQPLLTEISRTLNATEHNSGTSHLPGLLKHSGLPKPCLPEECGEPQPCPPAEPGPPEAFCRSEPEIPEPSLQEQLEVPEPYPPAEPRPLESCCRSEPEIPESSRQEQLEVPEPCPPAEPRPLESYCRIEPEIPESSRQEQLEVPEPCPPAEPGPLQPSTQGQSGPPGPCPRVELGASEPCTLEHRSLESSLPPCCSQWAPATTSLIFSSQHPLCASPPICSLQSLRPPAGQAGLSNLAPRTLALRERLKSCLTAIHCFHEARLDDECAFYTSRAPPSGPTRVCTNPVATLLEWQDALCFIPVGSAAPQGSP
UniProt P33981, sequence (P33981 whole entry, looked up): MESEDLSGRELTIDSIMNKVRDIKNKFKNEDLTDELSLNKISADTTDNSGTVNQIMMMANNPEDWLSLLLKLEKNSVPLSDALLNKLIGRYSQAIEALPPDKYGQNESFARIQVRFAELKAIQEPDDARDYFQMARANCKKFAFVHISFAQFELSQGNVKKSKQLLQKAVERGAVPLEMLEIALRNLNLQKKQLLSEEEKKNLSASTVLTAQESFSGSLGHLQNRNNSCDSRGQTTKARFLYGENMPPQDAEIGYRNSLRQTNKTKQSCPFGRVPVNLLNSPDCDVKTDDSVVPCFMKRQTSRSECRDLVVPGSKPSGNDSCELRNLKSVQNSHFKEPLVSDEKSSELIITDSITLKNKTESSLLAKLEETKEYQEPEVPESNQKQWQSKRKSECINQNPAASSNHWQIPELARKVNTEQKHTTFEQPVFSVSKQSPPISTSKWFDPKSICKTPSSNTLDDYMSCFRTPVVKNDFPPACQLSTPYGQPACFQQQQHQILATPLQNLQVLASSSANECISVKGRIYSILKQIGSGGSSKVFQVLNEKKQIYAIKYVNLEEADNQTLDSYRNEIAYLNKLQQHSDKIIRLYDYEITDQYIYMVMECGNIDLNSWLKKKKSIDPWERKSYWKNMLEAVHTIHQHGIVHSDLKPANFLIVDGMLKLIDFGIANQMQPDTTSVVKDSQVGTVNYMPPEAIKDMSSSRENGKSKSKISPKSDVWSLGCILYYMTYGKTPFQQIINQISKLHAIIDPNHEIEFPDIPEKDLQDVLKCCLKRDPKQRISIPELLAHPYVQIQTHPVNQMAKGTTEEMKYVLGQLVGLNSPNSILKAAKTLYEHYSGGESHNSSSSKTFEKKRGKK
UniProt Q9BUF5, sequence (Q9BUF5 whole entry, looked up): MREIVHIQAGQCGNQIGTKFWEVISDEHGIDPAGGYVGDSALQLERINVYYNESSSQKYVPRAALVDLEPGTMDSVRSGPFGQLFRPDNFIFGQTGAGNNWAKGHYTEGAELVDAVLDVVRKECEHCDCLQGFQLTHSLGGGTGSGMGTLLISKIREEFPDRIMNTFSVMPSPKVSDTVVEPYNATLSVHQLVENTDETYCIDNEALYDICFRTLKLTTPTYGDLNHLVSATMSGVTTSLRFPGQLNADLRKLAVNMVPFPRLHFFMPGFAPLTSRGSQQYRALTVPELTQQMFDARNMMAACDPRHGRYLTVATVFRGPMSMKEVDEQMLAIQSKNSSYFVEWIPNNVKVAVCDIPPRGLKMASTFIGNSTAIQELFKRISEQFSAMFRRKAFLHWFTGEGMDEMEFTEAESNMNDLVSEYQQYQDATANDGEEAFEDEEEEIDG

Q: With TBL3 (UniProt Q12788) as the target, how does the log2 fold change read?
A: Its log2 fold change is 0.003 (inactive).

Q: TRMT10A (UniProt Q8TBZ6) was tested. Which log2 fold change did it give?
A: The log2 fold change was 0.099 (inactive).

Q: With TLK1 isoform 2 (UniProt Q9UKI8) as the target, how does the log2 fold change read?
A: Its log2 fold change is -0.02 (inactive).

Q: How did the log2 fold change turn out when TRAPPC9 isoform 2 (UniProt Q96Q05) was run?
A: The log2 fold change was 0.05 (inactive).

Q: How did the log2 fold change turn out when TUBB1 (UniProt Q9H4B7) was run?
A: Its log2 fold change is 0.019 (inactive).

Q: For TYW3 (UniProt Q6IPR3), which log2 fold change is on record?
A: The log2 fold change was 0.006 (inactive).

Q: For TNIK isoform 4 (UniProt Q9UKE5), which log2 fold change is on record?
A: The log2 fold change was -0.002 (inactive).

Q: With TCF12 isoform 3 (UniProt Q99081) as the target, how does the log2 fold change read?
A: The log2 fold change was -0.072 (inactive).

Q: For TUBB6 (UniProt Q9BUF5), which log2 fold change is on record?
A: The log2 fold change was 0.033 (inactive).

Q: TFCP2 (UniProt Q12800) was tested. Which log2 fold change did it give?
A: Its log2 fold change is -0.013 (inactive).

Q: TFAP4 (UniProt Q01664) was tested. Which log2 fold change did it give?
A: The log2 fold change was -0.069 (inactive).

Q: For TRIM11 (UniProt Q96F44), which log2 fold change is on record?
A: Its log2 fold change is 0.035 (inactive).

Q: Which log2 fold change does the source give for TROAP (UniProt Q12815) here?
A: The log2 fold change was 0.12 (inactive).

Q: UBR4 (UniProt Q5T4S7) was tested. Which log2 fold change did it give?
A: The log2 fold change was -0.008 (inactive).

Q: How did the log2 fold change turn out when TEX30 (UniProt Q5JUR7) was run?
A: The log2 fold change was 0.066 (inactive).

Q: With TRAPPC12 (UniProt Q8WVT3) as the target, how does the log2 fold change read?
A: The log2 fold change was -0.016 (inactive).

Q: With TTLL12 (UniProt V9GY16) as the target, how does the log2 fold change read?
A: Its log2 fold change is 0.606 (inactive).

Q: How did the log2 fold change turn out when TESC (UniProt Q96BS2) was run?
A: Its log2 fold change is -0.131 (inactive).

Q: Which log2 fold change does the source give for TMEM87A (UniProt Q8NBN3) here?
A: The log2 fold change was -0.014 (inactive).

Q: Which log2 fold change does the source give for TBK1 (UniProt Q9UHD2) here?
A: Its log2 fold change is 0.021 (inactive).

Q: TRIM25 (UniProt Q14258) was tested. Which log2 fold change did it give?
A: The log2 fold change was 0.001 (inactive).

Q: UBL5 (UniProt Q9BZL1) was tested. Which log2 fold change did it give?
A: Its log2 fold change is 0.008 (inactive).

Q: For TSPAN13 (UniProt O95857), which log2 fold change is on record?
A: The log2 fold change was 0.025 (inactive).

Q: How did the log2 fold change turn out when TTK (UniProt P33981) was run?
A: The log2 fold change was -0.003 (inactive).

Q: Which log2 fold change does the source give for TIAL1 isoform 2 (UniProt Q01085) here?
A: Its log2 fold change is 0.017 (inactive).

Q: How did the log2 fold change turn out when TGFBRAP1 (UniProt Q8WUH2) was run?
A: Its log2 fold change is 0.024 (inactive).

Q: How did the log2 fold change turn out when UBE2L6 (UniProt O14933) was run?
A: The log2 fold change was 0 (inactive).

Q: For TUBB4A (UniProt M0QYM7), which log2 fold change is on record?
A: Its log2 fold change is -0.162 (inactive).

Q: TRIM44 (UniProt Q96DX7) was tested. Which log2 fold change did it give?
A: Its log2 fold change is -0.126 (inactive).

Q: For THAP9 (UniProt Q9H5L6), which log2 fold change is on record?
A: Its log2 fold change is 0.039 (inactive).

Q: How did the log2 fold change turn out when TXNRD2 (UniProt Q9NNW7) was run?
A: Its log2 fold change is -0.015 (inactive).

Q: For TMOD1 (UniProt P28289), which log2 fold change is on record?
A: Its log2 fold change is 0.021 (inactive).

Q: With TBCE (UniProt Q15813) as the target, how does the log2 fold change read?
A: The log2 fold change was -0.027 (inactive).

Q: How did the log2 fold change turn out when TOR3A (UniProt Q9H497) was run?
A: The log2 fold change was -0.025 (inactive).

Q: TPD52L2 isoform 7 (UniProt O43399) was tested. Which log2 fold change did it give?
A: The log2 fold change was -0.036 (inactive).

Q: For TJP1 (UniProt G3V1L9), which log2 fold change is on record?
A: Its log2 fold change is -0.014 (inactive).

Q: How did the log2 fold change turn out when TFPI (UniProt P10646) was run?
A: The log2 fold change was -0.116 (inactive).

Q: How did the log2 fold change turn out when TMEM164 (UniProt Q5U3C3) was run?
A: The log2 fold change was -0.155 (inactive).

Q: How did the log2 fold change turn out when TUBA3C (UniProt P0DPH7) was run?
A: The log2 fold change was 0.022 (inactive).

These targets were tested with CC1=C2C(=CC=C1)N=C(N(C2=O)C3=CC=CC=C3C)CN4C=NC5=C(N=CN=C54)N in the same assay as above.
Method in brief: as §1

Q: Which log2 fold change does the source give for TBL3 (UniProt Q12788) here?
A: The log2 fold change was -0.014 (inactive).

Q: With TRMT10A (UniProt Q8TBZ6) as the target, how does the log2 fold change read?
A: The log2 fold change was -0.025 (inactive).

Q: TLK1 isoform 2 (UniProt Q9UKI8) was tested. Which log2 fold change did it give?
A: Its log2 fold change is -0.026 (inactive).

Q: TRAPPC9 isoform 2 (UniProt Q96Q05) was tested. Which log2 fold change did it give?
A: The log2 fold change was 0 (inactive).

Q: With TUBB1 (UniProt Q9H4B7) as the target, how does the log2 fold change read?
A: Its log2 fold change is 0.008 (inactive).

Q: With TYW3 (UniProt Q6IPR3) as the target, how does the log2 fold change read?
A: Its log2 fold change is 0.065 (inactive).

Q: With TNIK isoform 4 (UniProt Q9UKE5) as the target, how does the log2 fold change read?
A: The log2 fold change was -0.017 (inactive).

Q: TCF12 isoform 3 (UniProt Q99081) was tested. Which log2 fold change did it give?
A: Its log2 fold change is 0.014 (inactive).

Q: Which log2 fold change does the source give for TUBB6 (UniProt Q9BUF5) here?
A: The log2 fold change was 0.02 (inactive).

Q: For TFCP2 (UniProt Q12800), which log2 fold change is on record?
A: The log2 fold change was 0.004 (inactive).

Q: How did the log2 fold change turn out when TFAP4 (UniProt Q01664) was run?
A: Its log2 fold change is 0.012 (inactive).

Q: TRIM11 (UniProt Q96F44) was tested. Which log2 fold change did it give?
A: Its log2 fold change is 0.04 (inactive).

Q: For TROAP (UniProt Q12815), which log2 fold change is on record?
A: The log2 fold change was 0.024 (inactive).

Q: UBR4 (UniProt Q5T4S7) was tested. Which log2 fold change did it give?
A: The log2 fold change was 0.012 (inactive).

Q: For TEX30 (UniProt Q5JUR7), which log2 fold change is on record?
A: The log2 fold change was -0.006 (inactive).

Q: TRAPPC12 (UniProt Q8WVT3) was tested. Which log2 fold change did it give?
A: The log2 fold change was -0.023 (inactive).

Q: For TTLL12 (UniProt V9GY16), which log2 fold change is on record?
A: Its log2 fold change is 0.066 (inactive).

Q: Which log2 fold change does the source give for TESC (UniProt Q96BS2) here?
A: Its log2 fold change is -0.001 (inactive).

Q: For TMEM87A (UniProt Q8NBN3), which log2 fold change is on record?
A: The log2 fold change was -0.011 (inactive).

Q: For TBK1 (UniProt Q9UHD2), which log2 fold change is on record?
A: The log2 fold change was -0.031 (inactive).

Q: How did the log2 fold change turn out when TRIM25 (UniProt Q14258) was run?
A: Its log2 fold change is 0.001 (inactive).

Q: With UBL5 (UniProt Q9BZL1) as the target, how does the log2 fold change read?
A: The log2 fold change was -0.06 (inactive).

Q: TSPAN13 (UniProt O95857) was tested. Which log2 fold change did it give?
A: Its log2 fold change is -0.048 (inactive).

Q: For TTK (UniProt P33981), which log2 fold change is on record?
A: Its log2 fold change is 0.068 (inactive).

Q: Which log2 fold change does the source give for TIAL1 isoform 2 (UniProt Q01085) here?
A: Its log2 fold change is -0.02 (inactive).

Q: With TGFBRAP1 (UniProt Q8WUH2) as the target, how does the log2 fold change read?
A: The log2 fold change was 0 (inactive).

Q: With UBE2L6 (UniProt O14933) as the target, how does the log2 fold change read?
A: The log2 fold change was -0.068 (inactive).

Q: With TUBB4A (UniProt M0QYM7) as the target, how does the log2 fold change read?
A: Its log2 fold change is 0.016 (inactive).

Q: How did the log2 fold change turn out when TRIM44 (UniProt Q96DX7) was run?
A: Its log2 fold change is -0.061 (inactive).

Q: THAP9 (UniProt Q9H5L6) was tested. Which log2 fold change did it give?
A: Its log2 fold change is 0.165 (inactive).

Q: How did the log2 fold change turn out when TXNRD2 (UniProt Q9NNW7) was run?
A: The log2 fold change was -0.048 (inactive).

Q: Which log2 fold change does the source give for TMOD1 (UniProt P28289) here?
A: The log2 fold change was 0.043 (inactive).

Q: With TBCE (UniProt Q15813) as the target, how does the log2 fold change read?
A: The log2 fold change was 0.014 (inactive).

Q: Which log2 fold change does the source give for TOR3A (UniProt Q9H497) here?
A: Its log2 fold change is 0.013 (inactive).

Q: How did the log2 fold change turn out when TPD52L2 isoform 7 (UniProt O43399) was run?
A: Its log2 fold change is -0.024 (inactive).

Q: For TJP1 (UniProt G3V1L9), which log2 fold change is on record?
A: The log2 fold change was 0.127 (inactive).

Q: Which log2 fold change does the source give for TFPI (UniProt P10646) here?
A: Its log2 fold change is -0.16 (inactive).

Q: For TMEM164 (UniProt Q5U3C3), which log2 fold change is on record?
A: The log2 fold change was 0.111 (inactive).

Q: Which log2 fold change does the source give for TUBA3C (UniProt P0DPH7) here?
A: The log2 fold change was 0.029 (inactive).
